The record followed here is PubChem BioAssay (NCI).

The structures appear in SMILES notation. Compounds without any hit were thinned out: in the full panel of roughly 83,000, 20% have a hit.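 96-well plates, one dose, 48 hours. Percent growth reported; active if below 10.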 Unmarked numbers belong to inactive results. Calls of active or inactive are those of the source.

The assay has as its system UACC-62 melanoma. Kind of assay: NCI-60 one-dose screen, 48 h (100 = growth as untreated, 0 = no growth, -100 = all killed). The note with it: 10 µM unless noted.
For `COC(=O)[C@@H](C)C[C@H](Cc1ccccc1)NC(=O)c1nc([C@@H](C[C@H](C(C)C)N(C)C(=O)[C@@H](NC(=O)[C@H]2CCCN2C)C(C)C)OC(C)=O)sc1C`, the growth is 46.6%.

In the case of `CCCCCSC1C2C(=O)C(Br)=CC13CCNc1c(O)c4c5c(c13)=[N+]2CCC=5C=N4` (configuration not stated), the growth was -51.2% (active). As for `CC1=C(CCCOC(=O)CN)C2=C(C)C3(CC3)[C@@](C)(O)C(=O)C2=C1`, the growth was 90.8%.

In the case of `COC(=O)CC[C@H](Cc1ccccc1)NC(=O)c1csc([C@@H](C[C@H](C(C)C)N(C)C(=O)[C@@H](NC(=O)[C@H]2CCCCN2C)C(C)C)OC(C)=O)n1`, the growth was 34.4%. As to `COC(=O)CC12CC(NC(=O)c3csc([C@@H](C[C@H](C(C)C)N(C)C(=O)[C@@H](NC(=O)[C@H]4CCCCN4C)C(C)C)OC(C)=O)n3)(C1)C2`, the growth is 49.7%. Take `O=C1CNC(c2ccccc2)c2cc(Cl)ccc2N1` (configuration not stated): the growth is 93.4%. As for `CC1(C)N=C(N)N=C(N)N1c1cccc(CCCCc2ccc(Cl)c(S(=O)(=O)F)c2)c1`, the growth is 15.3%.

Take `CC(=O)O[C@H](C[C@H](C(C)C)N(C)C(=O)[C@@H](NC(=O)[C@H]1CCCCN1C)C(C)C)c1nc(C(=O)N[C@@H](Cc2ccccc2)C[C@H](C)C(=O)O)c(C(C)C)s1`: the growth was 31.1%. Under `COC(=O)[C@@H](C)C[C@H](Cc1ccccc1)NC(=O)c1csc(CC[C@H](C(C)C)N(C)C(=O)[C@@H](NC(=O)[C@H]2CCCCN2C)C(C)C)n1` stands 40.7%; under `CCOP(=O)(NC[C@H]1O[C@](O)(CO)[C@@H](O)[C@@H]1O)OCC`, 99.8%.

In the case of `COc1cc([C@@H]2c3cc4c(cc3[C@H](OC(C)=O)[C@H]3COC(=O)[C@H]23)OCO4)cc(OC)c1OC`, the growth was 43.2%. On to `COC(=O)[C@@H](C)C[C@H](Cc1cn(C)c2ccccc12)NC(=O)c1csc([C@@H](C[C@H](C(C)C)N(C)C(=O)[C@@H](NC(=O)[C@H]2CCCCN2C)C(C)C)OC(C)=O)n1`, for which the growth was 47.8%. With `CCOC(=O)[C@@H](C)C[C@H](Cc1ccccc1)NC(=O)c1csc([C@@H](C[C@H](C(C)C)N(C)C(=O)[C@@H](NC(=O)[C@H]2CCCCN2C)C(C)(C)C)OC(C)=O)n1` the figure was 27%; with `CC1=C(CCCNS(C)(=O)=O)C2=C(C)C3(CC3)[C@@](C)(O)C(=O)C2=C1`, -52.7% (active). In the case of `COC(=O)[C@@H](C)C[C@H](Cc1ccccc1)NC(=O)c1cccc([C@@H](C[C@H](C(C)C)N(C)C(=O)[C@@H](NC(=O)[C@H]2CCCCN2C)C(C)C)OC(C)=O)n1`, the growth is 29.1%. On to `CNC(=O)Oc1ccc(C(C)(C)C)cc1OC(=O)NC`, for which the growth is 99.6%. With `CC1(C)C(C(=O)c2cn(CCCCF)c3ccccc23)C1(C)C`, the growth was 88.4%. For the molecule `CC(=O)O[C@H](C[C@H](C(C)C)N(C)C(=O)[C@@H](NC(=O)[C@H]1CCCCN1C)C(C)C)c1nc(C(=O)NC2CCC(C(=O)O)CC2)cs1` (some centres not stated), the growth is 28%. Consider `CCCC[C@H](NC(=O)[C@H]1CCCN1C)C(=O)N(C)[C@H](C[C@@H](OC(C)=O)c1nc(C(=O)N[C@@H](Cc2ccccc2)C[C@H](C)C(=O)OCC)cs1)C(C)C`, for which the growth is 43.4%.

Take `CCOC(=O)[C@@H](C)C[C@H](Cc1ccccc1)NC(=O)c1csc([C@@H](C[C@H](C(C)C)N(C)C(=O)CNC(=O)[C@H]2CCCCN2C)OC(C)=O)n1`: the growth was 29.8%.

For the molecule `COc1ccc([As]=[As]c2ccc(OC)c(NCS(=O)(=O)O)c2)cc1NCS(=O)(=O)O` (configuration not stated), the growth was 17%. In the case of `CC1=C(CCCOC(=O)[C@H](N)CC(C)C)C2=C(C)C3(CC3)[C@@](C)(O)C(=O)C2=C1`, the growth was 11.3%. On to `O=[N+]([O-])c1cc(I)cc([N+](=O)[O-])c1`, for which the growth is 103%.

`CC(=O)OC[C@]1(C)C=C2C(=O)[C@](C)(O)C3(CC3)C(C)=C2[C@H]1OC(=O)N(C)CCN(C)C(=O)OC(C)(C)C`: the growth is -52% (active).

With `CC[C@H](C)[C@H](NC(=O)[C@H]1CCCCN1C)C(=O)N(C)[C@H](CCc1nc(C(=O)N[C@@H](Cc2ccccc2)C[C@H](C)C(=O)OC)cs1)C(C)C`, the growth is 41.5%. Take `COc1ccc(Nc2ccc([N+](=O)[O-])cc2[N+](=O)[O-])cc1CN(CCCl)CCCl`: the growth was 12.1%. Under `COC(=O)CCc1c[nH]c2ccc(N(CCCl)CCCl)cc12` stands 49.3%; under `Nc1c(F)cc(-c2nc3cc(F)ccc3[se]2)cc1F`, 66.5%; under `COC(=O)[C@@]1(C)CC[C@]2(C)CC[C@]3(C)C4=CC=C5C(=CC(=O)C(O)=C5C)[C@]4(C)CC[C@@]3(C)[C@@H]2C1`, -92.7% (active). As for `COC(=O)[C@@H](C)C[C@H](Cc1ccccc1)NC(=O)c1nc([C@@H](C[C@H](C(C)C)N(C)C(=O)[C@@H](NC(=O)[C@H]2CCCCN2C)C(C)C)OC(C)=O)sc1C`, the growth is 30.2%. With `CC(=O)O[C@H](C[C@H](C(C)C)N(C)C(=O)[C@@H](NC(=O)[C@H]1CCCN1C)C(C)C)c1nc(C(=O)N[C@@H](Cc2ccccc2)C[C@H](C)C(=O)O)c(C)s1`, the growth was 39.3%.

Regarding `CCOC(=O)[C@@H](C)C[C@H](Cc1ccccc1)NC(=O)c1csc([C@@H](C[C@H](C(C)C)N(C)C(=O)[C@H](CCC(C)C)NC(=O)[C@H]2CCCCN2C)OC(C)=O)n1`, the growth is 40.7%. Turning to `COC(=O)C12CC(NC(=O)c3csc([C@@H](C[C@H](C(C)C)N(C)C(=O)[C@@H](NC(=O)[C@H]4CCCCN4C)C(C)C)OC(C)=O)n3)(C1)C2`, the growth was 37.2%. With `Clc1ccc2nnnn2n1` the figure was 45.4%; with `CC[C@H](C)[C@H](NC(=O)[C@H]1CCCCN1C)C(=O)N(C)[C@H](C[C@@H](O)c1nc(C(=O)N[C@@H](Cc2ccccc2)C[C@H](C)C(=O)O)cs1)C(C)C`, 41.1%.

Regarding `N#C[S-].[Au+].c1ccc(CN2[CH-]N(Cc3ccccc3)C(c3ccccc3)=C2c2ccccc2)cc1`, the growth was 3.87% (active).

On to `CCCCCCCCCCCCNC(c1ccccc1)C(O)c1ccccc1` (configuration not stated), for which the growth was 96.7%.
